In PubChem BioAssay one finds composite z-score and composite Z-score data, which are given here for 16 compounds.

Activity calls are given as the source filed them.

One experiment concerns the target Albumin (Bos taurus) (UniProt P02769). Description: bovine serum albumin binders on microarray, profiling panel, artefact control for SMM control protein annotation, biochemical, small-molecule microarray, Alexa647 label, 635/667 nm fluorescence (AID 1118).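 Also: score merges 667 nm emission intensity and signal-to-noise per printed compound spot.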 To be noted: BSA-A647 binding, fluorescence 635 nm, higher = more signal.
A short description of experiment [1]: small-molecule microarray binders of probe aXIP, primary screen, biochemical, NeuroSMM set, 635/667 nm fluorescence (AID 1119).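 Also: probe is the protein aXip251-270 applied at 1 µg/mL to compound-printed slides; binding of probe to printed compounds measured as 667 nm fluorescence plus signal to noise.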 To be noted: higher = more signal, called active from +8 up or from −8 down.
A short description of experiment [2]: small-molecule binders of probe aNOTCH3, primary screen, biochemical, small-molecule microarray, 635/667 nm fluorescence (AID 1120).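 Also: probe is a biotin-tagged antibody raised against NOTCH3 rather than NOTCH3 protein; score merges spot fluorescence near 667 nm with spot signal to noise.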 To be noted: higher = more signal.
The nature of experiment [3]: small-molecule binders of probe aNOTCH2, primary screen, biochemical, small-molecule microarray, 635/667 nm fluorescence (AID 1121).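 Also: score merges feature fluorescence read at 667 nm with its signal to noise.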 To be noted: higher = more signal.
The target of experiment [4] is Carbonic anhydrase 2 (Homo sapiens) (UniProt P00918). Description: CAII small-molecule binders, profiling panel, biochemical, small-molecule microarray, Alexa647-labelled CAII (AID 1122). To be noted: CAII-A647 binding fluorescence, higher = more signal.
The nature of experiment [5]: COS7 lysate on small-molecule microarray, probe aHis, 635 nm (AID 1123).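 Also: z-score combines 667nm fluorescence intensity with signal-to-noise per printed compound spot.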 To be noted: COS7 cell lysate, fluorescence, higher = more signal.
A short description of experiment [6]: compound binding in COS7 lysate, probe aLAP1, primary screen, cell lysate, small-molecule microarray (AID 1124).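 Also: lysate comes from COS7 cells expressing LAP1 and is applied at 0.3 µg/mL; score merges spot fluorescence near 667 nm with signal-to-noise over triplicate slides.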 To be noted: probe aLAP1, fluorescence, higher = more signal.
A further experiment deals with Sam68 (KHDRBS1). The experiment in a line: Sam68 small-molecule binders, primary screen, biochemical, small-molecule microarray, 635 nm fluorescence (AID 1125).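 Also: score merges 667 nm channel intensity with signal to noise over triplicate slides.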 To be noted: small-molecule microarray binding, higher = more signal.
Experiment [7] concerns Chordin-like protein 2 (CHRDL2). The experiment in a line: CHRDL2 small-molecule binders, primary screen, biochemical, small-molecule microarray, 635 nm fluorescence (AID 1126).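 Also: printed compound slides probed with Chrdl2 protein at 4 µg/mL for 1 h at 4 C; score merges 667 nm emission intensity with signal to noise over three replicate slides.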 To be noted: small-molecule microarray binding, fluorescence 635 nm; higher = more signal.
Experiment [8] deals with Concanavalin-A (Canavalia ensiformis) (UniProt P02866). Description: ConA small-molecule binders, primary screen, artefact control for SMM control protein annotation, biochemical, small-molecule microarray, Alexa647 label, 635 nm (AID 1127).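 Also: z combines 667 nm emission intensity with signal-to-noise across three replicate slides.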 To be noted: ConA-A647 binding fluorescence, higher = more signal.
Sequence of Concanavalin-A (Canavalia ensiformis) (P02866 whole entry, looked up): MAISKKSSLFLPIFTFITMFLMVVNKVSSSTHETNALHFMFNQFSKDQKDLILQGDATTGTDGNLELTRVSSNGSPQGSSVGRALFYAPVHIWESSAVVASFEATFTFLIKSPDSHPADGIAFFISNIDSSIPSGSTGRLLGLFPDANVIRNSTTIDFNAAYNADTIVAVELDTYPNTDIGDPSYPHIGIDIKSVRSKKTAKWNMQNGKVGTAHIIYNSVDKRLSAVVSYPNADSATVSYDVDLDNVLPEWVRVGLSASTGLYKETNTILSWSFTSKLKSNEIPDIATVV

Sequence of Albumin (Bos taurus) (P02769 whole entry, looked up): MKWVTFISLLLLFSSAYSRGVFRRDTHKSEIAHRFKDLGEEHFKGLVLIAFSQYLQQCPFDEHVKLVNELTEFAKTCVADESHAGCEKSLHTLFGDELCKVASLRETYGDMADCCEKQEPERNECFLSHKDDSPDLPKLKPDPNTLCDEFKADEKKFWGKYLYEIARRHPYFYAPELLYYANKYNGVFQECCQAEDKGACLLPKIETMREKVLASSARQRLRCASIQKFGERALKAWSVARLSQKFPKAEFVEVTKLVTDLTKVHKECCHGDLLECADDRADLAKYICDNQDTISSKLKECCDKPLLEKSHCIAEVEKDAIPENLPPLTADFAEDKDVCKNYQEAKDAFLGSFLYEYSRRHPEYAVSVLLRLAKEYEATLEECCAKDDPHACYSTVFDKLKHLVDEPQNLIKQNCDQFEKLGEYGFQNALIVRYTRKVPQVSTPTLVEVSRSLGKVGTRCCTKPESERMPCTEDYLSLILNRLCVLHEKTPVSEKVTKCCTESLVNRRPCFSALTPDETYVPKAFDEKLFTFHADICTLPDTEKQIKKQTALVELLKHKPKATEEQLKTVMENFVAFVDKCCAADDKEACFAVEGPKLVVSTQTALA

As for `CCOC(=O)C1=CCC(c2ccncc2)N(S(=O)(=O)c2ccc(C)cc2)C1` (stereo not given), the composite z-score with Albumin (Bos taurus) is 0.924; in [2], 0.191; in experiment [3], -0.0621; in experiment [4], 0.702; in [5], 2.6; in [6] it was 1.05. The figures for the composite z-score (with Sam68 (KHDRBS1); in [7]; in experiment [8]) were 1.3, 0.192 and 0.786, respectively. Moreover, the composite Z-score in experiment [1] was 0.525 (inactive).

For the compound `CC(C)(C)OC(=O)CC[C@@]1(C(=O)N2CCOCC2)N=C(c2ccc(OCCCO)cc2)O[C@@H]1c1ccccc1CN=[N+]=[N-]`, the composite z-score in the experiment with Albumin (Bos taurus) is 0.966; in experiment [2], 0.144; in [3] it was 0.23; in experiment [4], 0.829; in experiment [5], 3.77; in experiment [6], 0.86. Further, the results for the composite z-score (with Sam68 (KHDRBS1); in experiment [7]; in experiment [8]) were 1.29, -0.406 and 1.09, respectively. For the same compound, in experiment [1], the composite Z-score is 1.31 (inactive).

For the compound `COCCOC(=O)N1C(=O)[C@@]2(c3cc(C#CC4=CCCCC4)ccc31)[C@H](c1ccc(O)cc1)N1[C@H](c3ccccc3)[C@H](c3ccccc3)OC(=O)[C@H]1[C@@H]2C(=O)N1CCc2cc(OC)c(OC)cc2C1`, the composite z-score with Albumin (Bos taurus) was 0.699; in experiment [2], -0.0014; in [3], -0.0454; in experiment [4] it was 0.468; in [5] it was 2.29; in experiment [6] it was 0.743. The composite z-score is 1.28 with Sam68 (KHDRBS1), -0.329 in experiment [7] and 0.753 in experiment [8]. In experiment [1], the composite Z-score is -0.007 (inactive).

As to `CN(C)CCCCNC(=O)[C@H]1C[C@H]2C(=O)N[C@@H](CCCCN(C)C)C(=O)N2[C@H]1c1ccc(O)cc1`, the composite z-score is -0.155 with Albumin (Bos taurus); -0.0918 in experiment [2]; -0.0262 in experiment [3]; 0.518 in experiment [4]; -0.28 in experiment [5]; 0.224 in experiment [6]. In addition, the results for the composite z-score (in the experiment on Sam68 (KHDRBS1); in [7]; in experiment [8]) were -0.093, 1.15 and 0.224, respectively. In experiment [1], the composite Z-score was 0.151 (inactive).

With `COc1ccc(NN2C(C(O)c3ccccc3)C=CC3C(=O)N(C4CCCCC4)C(=O)C32)cc1` (stereo not given), the composite z-score with Albumin (Bos taurus) was 0.74; in [2], 0.147; in [3], -0.0047; in [4] it was 0.749; in experiment [5] it was 2.67; in [6], 0.4. Further, the composite z-score with Sam68 (KHDRBS1) is 1.32; in experiment [7], -0.223; in experiment [8], 1.12. For the same compound, in [1], the composite Z-score is 0.38 (inactive).

Consider `CCCCCN1CC=CC23O[C@@H]4/C=C\CCCOC(=O)C4[C@H]2C(=O)N(CCCCCO)[C@@H]3C1=O` (stereo not given in full), for which the composite z-score is -0.191 in the experiment with Albumin (Bos taurus); -0.233 in experiment [2]; -0.182 in experiment [3]; 0.777 in [4]; -1.89 in experiment [5]; -0.682 in [6]. Besides, the composite z-score in the experiment on Sam68 (KHDRBS1) is -0.178; in experiment [7], -0.801; in experiment [8], -0.691. Further, the composite Z-score in experiment [1] was -0.594 (inactive).

For the compound `CN(C)C(=O)[C@]1(CCS(=O)(=O)c2ccccc2)N=C(c2ccc(OCCCO)cc2)O[C@@H]1c1ccccc1CN=[N+]=[N-]`, the composite z-score in the experiment with Albumin (Bos taurus) worked out at 0.955; in [2] it was 0.0743; in [3], 0.139; in [4], 0.73; in experiment [5], 2.78; in experiment [6], 0.766. For the same compound, the composite z-score with Sam68 (KHDRBS1) is 1.3; in [7], -0.109; in experiment [8] it was 1.17. For the same compound, the composite Z-score in experiment [1] was 0.581 (inactive).

For `COC(=O)[C@@]1(Cc2ccccc2)[C@H]2c3cc(C(=O)N(C)C)n(CCF)c3C[C@H]2CN1C(=O)c1ccccc1`, the composite z-score with Albumin (Bos taurus) is 1.11; in experiment [2], 0.62; in experiment [3], 0.334; in experiment [4] it was 0.531; in [5] it was 3.26; in [6], 1.08. Also, the values for the composite z-score (in the experiment with Sam68 (KHDRBS1); in [7]; in [8]) were 0.302, -0.927 and 0.517, respectively. The composite Z-score in [1] was 0.507 (inactive).

For `C=CCNC(=O)[C@H]1[C@@H]2C(=O)O[C@@H](c3ccccc3)[C@@H](c3ccccc3)N2[C@@H](c2ccc(O)cc2)[C@]12C(=O)N(C(=O)OCCOC)c1ccc(C#Cc3ccc(OC)cc3)cc12`, the composite z-score with Albumin (Bos taurus) was 0.451; in [2], 0.0271; in experiment [3], -0.112; in experiment [4], 0.382; in experiment [5], 0.428; in [6] it was 0.5. The values for the composite z-score (with Sam68 (KHDRBS1); in experiment [7]; in experiment [8]) were 0.934, -0.142 and 0.876, respectively. The composite Z-score in experiment [1] was -0.0437 (inactive).

With `CCCCC(=C=CC[C@H](O)c1ccccc1OCCO)CCO`, the composite z-score in the experiment with Albumin (Bos taurus) is 0.0552; in [2], -0.16; in experiment [3], -0.164; in experiment [4], 0.524; in experiment [5], 1.91; in [6] it was 0.0655. The composite z-score with Sam68 (KHDRBS1) is 0.597; in experiment [7] it was -0.336; in [8], -0.14. Besides, the composite Z-score in [1] is 0.849 (inactive).

As for `COC(=O)C(CC#Cc1ccc2c(c1)[C@]1(C(=O)N2)[C@H](C(=O)N2CCN(c3ncccn3)CC2)[C@H]2C(=O)O[C@H](c3ccccc3)[C@H](c3ccccc3)N2[C@@H]1c1ccc(O)cc1)C(=O)OC`, the composite z-score with Albumin (Bos taurus) is -0.542; in experiment [2], 0.972; in [3], 0.279; in experiment [4] it was 0.636; in experiment [5], 2.38; in experiment [6], 0.97. Further, the composite z-score with Sam68 (KHDRBS1) was found to be 1.28; in [7] it was 1.08; in experiment [8] it was 1.21. Further, the composite Z-score in experiment [1] was 0.939 (inactive).

Turning to `CCOC(=O)C1=CCC(c2cccn2C(=O)OC(C)(C)C)N(S(=O)(=O)c2ccc(C)cc2)C1` (stereo not given), the composite z-score with Albumin (Bos taurus) is 0.871; in experiment [2] it was 0.17; in experiment [3], 0.0351; in experiment [4], 0.523; in [5] it was 2.82; in [6] it was 0.421. The composite z-score with Sam68 (KHDRBS1) came to 0.948; in experiment [7], 0.551; in experiment [8], 0.722. In experiment [1], the composite Z-score was 0.76 (inactive).

For `COC(=O)C1(CC(C)C)C=C2C(=C(C)C(=O)C2C)CN1` (stereo not given), the composite z-score is -0.293 in the experiment with Albumin (Bos taurus); 0.786 in experiment [2]; 0.175 in experiment [3]; 0.754 in [4]; 1.63 in experiment [5]; 0.311 in experiment [6]. Also, the composite z-score with Sam68 (KHDRBS1) was -0.0177; in experiment [7] it was 0.0633; in experiment [8] it was -0.667. The composite Z-score in experiment [1] was 1.64 (inactive).

Turning to `CN1C(=O)C2C=CC(C(O)c3ccc([N+](=O)[O-])cc3)N(Nc3ccccc3)C2C1=O` (stereo not given), the composite z-score with Albumin (Bos taurus) is 1.06; in experiment [2], 0.315; in experiment [3], -0.0305; in experiment [4], 0.652; in experiment [5] it was 1.94; in experiment [6], 0.701. In addition, the composite z-score was determined as 1.31 with Sam68 (KHDRBS1), 0.196 in experiment [7] and 1.15 in experiment [8]. Moreover, the composite Z-score in experiment [1] was -1.05 (inactive).

With `C=C(COC)C(=O)CC[C@@H](OC(=O)c1ccccc1-c1ccccc1C(=O)O)c1ccccc1OCCO`, the composite z-score with Albumin (Bos taurus) is -0.597; in experiment [2], -0.122; in experiment [3] it was -0.0174; in experiment [4], 0.531; in experiment [5] it was -0.381; in [6] it was 1.67. Further, the composite z-score with Sam68 (KHDRBS1) came to 0.448; in experiment [7], 0.538; in [8] it was 0.0185. Moreover, the composite Z-score in experiment [1] is 0.49 (inactive).

With `COC(=O)C(CC#Cc1ccc2c(c1)[C@]1(C(=O)N2)[C@H](C(N)=O)[C@H]2C(=O)O[C@H](c3ccccc3)[C@H](c3ccccc3)N2[C@@H]1c1ccccc1OCCO)C(=O)OC`, the composite z-score is 0.398 with Albumin (Bos taurus); -0.248 in experiment [2]; -0.124 in experiment [3]; 0.434 in experiment [4]; 2.34 in experiment [5]; 0.782 in experiment [6]. In addition, the composite z-score in the experiment on Sam68 (KHDRBS1) was 1.13; in experiment [7] it was -0.0393; in [8], 1.12. Also, the composite Z-score in experiment [1] was -0.363 (inactive).
